Measured values taken from PubChem BioAssay (EPA / NIEHS).
Records with an inconclusive call do not appear. Calls of active or inactive are those of the source. Rule for the calls, unless noted: active = hit-call score of the fitted dose curve at least 0.9, where 1 is the maximum; inactive = score below 0.9.

Tests used:
[1] = biological target: human Peroxisome Proliferator-activated Receptor alpha (PPARa), PPARA (gene 5465) (UniProt Q07869); experiment: ATG_PPARa_TRANS: Attagene TRANS-FACTORIAL HepG2 Assay for human Peroxisome Proliferator-activated Receptor alpha (PPARa) (AID 2283001; active = hit-call score of the fitted dose curve at least 0.9, where 1 is the maximum;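 for AC50: potency for gain of reporter signal over DMSO so agonist or activator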)
Outline: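 Gain-of-signal endpoint: reporter mRNA induction relative to DMSO, detected by fluorescent RT-PCR and capillary electrophoresis. HepG2 cells transiently carried GAL4-UAS-driven reporter units plus NR-Gal4 fusion; exposure lasted 24 h.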

[2] = read-out: Intercellular Adhesion Molecule 1 (ICAM1), ICAM1 (gene 3383); experiment: BSK_3C_ICAM1: BioMAP Diversity Plus: 3C Assay for Intercellular Adhesion Molecule 1 (ICAM1) Biomarker Activity (AID 2283003); conditions: primary human endothelial cells (HUVEC); actives raise or lower the signal
Outline: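 ICAM-1 levels measured by ELISA after HUVEC cultures in the 3C system had been dosed for 24 h. Gain or loss of signal relative to DMSO was fitted in both directions.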

[3] = BSK_3C_Proliferation: Cell Proliferation Assessment in the BioMAP Diversity Plus: 3C Assay (AID 2283006); conditions: primary human endothelial cells (HUVEC);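 for AC50: potency may reflect either rise or fall in cell number versus DMSO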
Outline: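 Read-out is total protein by SRB absorbance at 560 nm, taken as a proxy for relative cell number. Primary human umbilical vein endothelium cultured below confluence was dosed for 48 h, TCA-fixed and SRB-stained; curves were fitted bidirectionally versus DMSO.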

[4] = read-out: E-selectin (Homo sapiens) (UniProt P16581); experiment: BSK_3C_Eselectin: BioMAP Diversity Plus: 3C Assay for Eselectin Biomarker Activity (AID 2283015); conditions: primary human endothelial cells (HUVEC); actives raise or lower the signal
Outline: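 Primary human umbilical vein endothelial cells (3C system) were dosed with chemical and cell-surface E-selectin measured by ELISA 24 h later. Bidirectional curve fitting used DMSO as negative control and baseline.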

[5] = read-out: Interleukin-1 alpha (IL1a), IL1A (gene 3552); experiment: BSK_BE3C_IL1a: BioMAP Diversity Plus: BE3C Assay for Interleukin-1 alpha (IL1a) Biomarker Activity (AID 2283016); conditions: primary human bronchial epithelial cells; actives raise or lower the signal
Outline: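 BE3C primary human bronchial epithelium; cpd 24 h; IL-1a by ELISA; bidirectional fit vs DMSO; parallel SRB (0.1% SRB, 10% TCA fix, 560 nm) for cytotoxicity.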

[6] = read-out: Monocyte Chemoattractant Protein-1 (MCP1), CCL2 (gene 6347); experiment: BSK_3C_MCP1: BioMAP Diversity Plus: 3C Assay for Monocyte Chemoattractant Protein-1 (MCP1) Biomarker Activity (AID 2283017); conditions: primary human endothelial cells (HUVEC); actives raise or lower the signal
Outline: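 Primary human umbilical vein endothelial cells (3C system) were exposed to test chemical for 24 h, after which MCP-1 was quantified by ELISA. Activity was fitted bidirectionally against DMSO as negative control and baseline.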

[7] = read-out: Monocyte Chemoattractant Protein-1 (MCP1), CCL2 (gene 6347); experiment: BSK_4H_MCP1: BioMAP Diversity Plus: 4H Assay for Monocyte Chemoattractant Protein-1 (MCP1) Biomarker Activity (AID 2283018); conditions: primary human endothelial cells (HUVEC); actives raise or lower the signal
Outline: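 ELISA read-out of MCP-1 from human vascular endothelial primary cells taken at 24 hours after compound exposure. Activity was fitted in both directions relative to DMSO, which served as negative control.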

[8] = read-out: Interleukin-8 (IL8), CXCL8 (gene 3576); experiment: BSK_3C_IL8: BioMAP Diversity Plus: 3C Assay for Interleukin-8 (IL8) Biomarker Activity (AID 2283020); conditions: primary human endothelial cells (HUVEC); actives raise or lower the signal
Outline: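 ELISA read-out of IL-8 from human umbilical vein endothelium, measured 24 h after chemical dosing. Activity is expressed relative to DMSO negative control, with both increases and decreases fitted.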

[9] = read-out: Monokine induced gamma interferon (MIG), CXCL9 (gene 4283); experiment: BSK_3C_MIG: BioMAP Diversity Plus: 3C Assay for Monokine induced gamma interferon (MIG) Biomarker Activity (AID 2283021); conditions: primary human endothelial cells (HUVEC); actives raise or lower the signal;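 for AC50: MIG protein level measured by immunoassay in the treated endothelial cultures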
Outline: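 Read-out is ELISA detection of MIG on human umbilical vein endothelial cells, taken 24 h after dosing. Gain or loss of signal was scored relative to DMSO controls using bidirectional curve fitting.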

[10] = biological target: human Vitamin D Receptor (VDR), VDR (gene 7421) (UniProt P11473); experiment: ATG_VDR_TRANS: Attagene TRANS-FACTORIAL HepG2 Assay for human Vitamin D Receptor (VDR) (AID 2283022; active = hit-call score of the fitted dose curve at least 0.9, where 1 is the maximum)
Outline: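 HepG2 cells were transiently transfected with multiple GAL4-UAS reporter units, so signal reflects exogenous chimeric receptor-Gal4 activity. After 24 h compound exposure, reporter mRNA was measured by RT-PCR, fluorescent labelling and capillary electrophoresis, fitted for gain of signal versus DMSO.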

[11] = biological target: Peroxisome proliferator-activated receptor gamma (Homo sapiens) (UniProt P37231); experiment: ATG_PPARg_TRANS: Attagene TRANS-FACTORIAL HepG2 Assay for human Peroxisome Proliferator-activated Receptor-gamma (PPARg) (AID 2283007; active = hit-call score of the fitted dose curve at least 0.9, where 1 is the maximum)
Outline: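 A TRANS-format multiplexed reporter assay measures activity of an exogenous chimeric NR-Gal4 protein in HepG2 cells. After 24 h of chemical exposure, reporter transcripts are amplified, fluorescently labelled and sized by capillary electrophoresis, with gain of signal scored against DMSO.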

[12] = biological target: Nuclear receptor subfamily 1 group I member 2 (Homo sapiens) (UniProt O75469); experiment: ATG_PXR_TRANS: Attagene TRANS-FACTORIAL HepG2 Assay for human Pregnane X Receptor (PXR) (AID 2283008; active = hit-call score of the fitted dose curve at least 0.9, where 1 is the maximum)
Outline: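 Read-out is fluorescence of labelled reporter cDNA fragments separated by capillary electrophoresis after RT-PCR and HpaI digestion. Source: HepG2 cells carrying PXR-GAL4/UAS reporter constructs, treated 24 h; activity fitted upward relative to DMSO.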

[13] = biological target: Retinoic acid receptor RXR-alpha (Homo sapiens) (UniProt P19793); experiment: ATG_RXRa_TRANS: Attagene TRANS-FACTORIAL HepG2 Assay for human Retinoid X Receptor alpha (RXRa) (AID 2283012; active = hit-call score of the fitted dose curve at least 0.9, where 1 is the maximum)
Outline: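 Transient transfection of human HepG2 with multiple GAL4-UAS reporter constructs; 24 h compound exposure; total RNA isolated, reverse-transcribed, PCR-amplified, 6-FAM labelled, HpaI-cut, resolved by capillary electrophoresis. Positive-direction fit versus DMSO.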

[14] = biological target: human Retinoid X Receptor beta (RXRb), RXRB (gene 6257) (UniProt P28702); experiment: ATG_RXRb_TRANS: Attagene TRANS-FACTORIAL HepG2 Assay for human Retinoid X Receptor beta (RXRb) (AID 2283013; active = hit-call score of the fitted dose curve at least 0.9, where 1 is the maximum)
Outline: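 Transfect HepG2 with GAL4-UAS multi-reporter constructs (chimeric NR-Gal4, TRANS format); dose compound 24 h; isolate RNA, RT-PCR, FAM primer extension, HpaI digest; quantify by capillary electrophoresis; positive direction vs DMSO.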

[15] = biological target: human Thyroid Receptor alpha (THRa1), THRA (gene 7067) (UniProt P10827); experiment: ATG_THRa1_TRANS: Attagene TRANS-FACTORIAL HepG2 Assay for human Thyroid Receptor alpha (THRa1) (AID 2283014; active = hit-call score of the fitted dose curve at least 0.9, where 1 is the maximum)
Outline: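 HepG2 cells transiently transfected with multiplexed GAL4-UAS reporter units for exogenous chimeric THRa1-Gal4; reporter mRNA measured 24 h after dosing by RT-PCR, 6-FAM labelling, HpaI digestion and capillary electrophoresis. Gain-of-signal fitted versus DMSO baseline.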

[16] = read-out: Human Leukocyte Antigen - DR isotype (HLADR), HLA-DRA (gene 3122); experiment: BSK_3C_HLADR: BioMAP Diversity Plus: 3C Assay for Human Leukocyte Antigen - DR isotype (HLADR) Biomarker Activity (AID 2283019); conditions: primary human endothelial cells (HUVEC); actives raise or lower the signal
Outline: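 Primary human umbilical vein endothelial cells (3C system) were dosed with compound and cell-surface HLA-DR was quantified by ELISA at 24 h. Activity was fitted bidirectionally against DMSO as negative control and baseline.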

[17] = biological target: human Peroxisome Proliferator-activated Receptor delta (PPARd), PPARD (gene 5467) (UniProt Q03181); experiment: ATG_PPARd_TRANS: Attagene TRANS-FACTORIAL HepG2 Assay for human Peroxisome Proliferator-activated Receptor delta (PPARd) (AID 2283002; active = hit-call score of the fitted dose curve at least 0.9, where 1 is the maximum)
Outline: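 Measured quantity: GAL4-UAS reporter transcript induction in HepG2 after 24 h chemical dosing, with NR-Gal4 chimeras supplied by transient transfection. Detection by RT-PCR and capillary electrophoresis; upward fit against DMSO.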

[18] = biological target: human Retinoic Acid Receptor gamma (RARg), RARG (gene 5916) (UniProt P13631); experiment: ATG_RARg_TRANS: Attagene TRANS-FACTORIAL HepG2 Assay for human Retinoic Acid Receptor gamma (RARg) (AID 2283009; active = hit-call score of the fitted dose curve at least 0.9, where 1 is the maximum)
Outline: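 Transient transfection of HepG2 with multi-reporter constructs, then 24 h chemical treatment. Total RNA isolated, reverse-transcribed, PCR-amplified, fluorescently labelled and resolved by capillary electrophoresis; activity scored as mRNA induction versus DMSO.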

[19] = biological target: human RAR-related Orphan Receptor beta (RORb), RORB (gene 6096) (UniProt Q92753); experiment: ATG_RORb_TRANS: Attagene TRANS-FACTORIAL HepG2 Assay for human RAR-related Orphan Receptor beta (RORb) (AID 2283010; active = hit-call score of the fitted dose curve at least 0.9, where 1 is the maximum)
Outline: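 Readout is reporter-gene mRNA induction, detected as fluorescence after RT-PCR and capillary electrophoresis, fitted for gain of signal against DMSO controls. Transiently transfected HepG2 liver cells carrying GAL4-UAS reporter constructs were treated for 24 hours.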

[20] = biological target: human RAR-related Orphan Receptor gamma (RORg), RORC (gene 6097) (UniProt P51449); experiment: ATG_RORg_TRANS: Attagene TRANS-FACTORIAL HepG2 Assay for human RAR-related Orphan Receptor gamma (RORg) (AID 2283011; active = hit-call score of the fitted dose curve at least 0.9, where 1 is the maximum)
Outline: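 Readout: reporter transcript induction (RT-PCR, fluorescent primer extension, capillary electrophoresis) after 24 h compound exposure of transiently transfected HepG2 cells carrying a RORg-Gal4 chimera and GAL4-UAS reporters; DMSO served as baseline, with increasing signal fitted.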

Measured: AC50

Sequence of E-selectin (Homo sapiens) (P16581 whole entry, looked up): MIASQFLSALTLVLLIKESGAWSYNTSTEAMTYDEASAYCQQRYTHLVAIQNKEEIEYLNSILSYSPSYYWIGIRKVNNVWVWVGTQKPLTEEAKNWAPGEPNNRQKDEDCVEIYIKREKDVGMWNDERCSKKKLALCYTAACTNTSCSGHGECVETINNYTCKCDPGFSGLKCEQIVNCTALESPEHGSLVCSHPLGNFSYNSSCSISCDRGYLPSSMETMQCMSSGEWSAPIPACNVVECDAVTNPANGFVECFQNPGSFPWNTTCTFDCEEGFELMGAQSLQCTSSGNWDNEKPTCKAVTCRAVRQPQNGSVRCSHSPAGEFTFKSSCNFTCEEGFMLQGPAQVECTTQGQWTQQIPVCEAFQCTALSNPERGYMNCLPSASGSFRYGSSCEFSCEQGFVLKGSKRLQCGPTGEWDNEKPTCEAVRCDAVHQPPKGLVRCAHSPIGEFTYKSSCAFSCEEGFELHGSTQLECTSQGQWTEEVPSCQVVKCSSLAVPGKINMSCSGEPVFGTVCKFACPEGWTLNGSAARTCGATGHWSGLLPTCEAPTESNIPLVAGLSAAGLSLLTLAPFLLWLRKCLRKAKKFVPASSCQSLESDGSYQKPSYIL
Sequence of Peroxisome proliferator-activated receptor gamma (Homo sapiens) (P37231 whole entry, looked up, the tested form may be a part): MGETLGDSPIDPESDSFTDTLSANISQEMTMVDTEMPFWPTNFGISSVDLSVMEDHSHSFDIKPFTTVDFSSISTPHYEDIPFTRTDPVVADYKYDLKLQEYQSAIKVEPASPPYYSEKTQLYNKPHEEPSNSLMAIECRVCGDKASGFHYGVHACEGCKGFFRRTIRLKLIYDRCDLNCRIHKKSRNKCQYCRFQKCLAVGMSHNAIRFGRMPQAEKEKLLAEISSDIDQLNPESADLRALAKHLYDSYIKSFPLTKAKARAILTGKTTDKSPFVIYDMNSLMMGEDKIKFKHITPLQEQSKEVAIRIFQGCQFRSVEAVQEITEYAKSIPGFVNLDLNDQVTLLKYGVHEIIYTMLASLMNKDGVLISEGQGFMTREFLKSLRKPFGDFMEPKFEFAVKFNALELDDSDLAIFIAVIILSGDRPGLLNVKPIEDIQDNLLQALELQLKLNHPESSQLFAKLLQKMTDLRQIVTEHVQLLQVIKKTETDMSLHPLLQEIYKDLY
Sequence of human RAR-related Orphan Receptor beta (RORb), RORB (gene 6096) (Q92753 whole entry, looked up, the tested form may be a part): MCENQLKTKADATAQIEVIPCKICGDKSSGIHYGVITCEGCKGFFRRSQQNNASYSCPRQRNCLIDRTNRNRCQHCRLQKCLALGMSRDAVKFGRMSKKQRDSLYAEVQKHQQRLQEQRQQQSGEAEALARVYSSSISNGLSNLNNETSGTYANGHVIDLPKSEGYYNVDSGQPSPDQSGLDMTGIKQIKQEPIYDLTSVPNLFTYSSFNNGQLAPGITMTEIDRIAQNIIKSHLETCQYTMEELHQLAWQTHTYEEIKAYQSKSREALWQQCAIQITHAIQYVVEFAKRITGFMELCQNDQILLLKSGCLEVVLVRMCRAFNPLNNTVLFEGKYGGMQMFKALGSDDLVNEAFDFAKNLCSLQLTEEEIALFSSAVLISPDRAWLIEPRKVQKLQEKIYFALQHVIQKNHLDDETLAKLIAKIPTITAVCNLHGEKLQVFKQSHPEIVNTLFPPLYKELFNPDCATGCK
Sequence of human Vitamin D Receptor (VDR), VDR (gene 7421) (P11473 whole entry, looked up, the tested form may be a part): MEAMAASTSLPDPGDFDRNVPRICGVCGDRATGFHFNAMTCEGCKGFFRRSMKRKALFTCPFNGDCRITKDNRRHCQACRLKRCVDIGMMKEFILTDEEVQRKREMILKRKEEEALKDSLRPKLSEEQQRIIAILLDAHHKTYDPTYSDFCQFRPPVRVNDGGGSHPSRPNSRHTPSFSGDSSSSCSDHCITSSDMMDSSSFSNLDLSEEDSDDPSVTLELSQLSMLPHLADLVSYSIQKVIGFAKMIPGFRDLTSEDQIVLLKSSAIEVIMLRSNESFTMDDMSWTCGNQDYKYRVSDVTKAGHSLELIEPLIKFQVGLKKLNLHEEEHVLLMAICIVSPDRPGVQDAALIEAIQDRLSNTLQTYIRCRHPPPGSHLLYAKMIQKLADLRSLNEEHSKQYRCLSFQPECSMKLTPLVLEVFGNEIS
Sequence of Retinoic acid receptor RXR-alpha (Homo sapiens) (P19793 whole entry, looked up, the tested form may be a part): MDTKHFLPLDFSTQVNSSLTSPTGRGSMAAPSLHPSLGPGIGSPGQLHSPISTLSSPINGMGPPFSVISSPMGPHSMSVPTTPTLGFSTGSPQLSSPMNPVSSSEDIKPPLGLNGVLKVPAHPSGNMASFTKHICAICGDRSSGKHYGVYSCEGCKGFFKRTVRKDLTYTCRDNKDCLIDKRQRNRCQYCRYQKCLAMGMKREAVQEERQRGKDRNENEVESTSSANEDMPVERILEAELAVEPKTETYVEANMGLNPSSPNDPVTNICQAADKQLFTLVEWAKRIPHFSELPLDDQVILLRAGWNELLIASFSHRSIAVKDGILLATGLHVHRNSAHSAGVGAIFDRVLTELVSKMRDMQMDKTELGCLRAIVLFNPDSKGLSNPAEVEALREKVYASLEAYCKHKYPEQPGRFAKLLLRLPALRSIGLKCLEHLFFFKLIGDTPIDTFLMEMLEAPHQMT
Sequence of human Retinoic Acid Receptor gamma (RARg), RARG (gene 5916) (P13631 whole entry, looked up): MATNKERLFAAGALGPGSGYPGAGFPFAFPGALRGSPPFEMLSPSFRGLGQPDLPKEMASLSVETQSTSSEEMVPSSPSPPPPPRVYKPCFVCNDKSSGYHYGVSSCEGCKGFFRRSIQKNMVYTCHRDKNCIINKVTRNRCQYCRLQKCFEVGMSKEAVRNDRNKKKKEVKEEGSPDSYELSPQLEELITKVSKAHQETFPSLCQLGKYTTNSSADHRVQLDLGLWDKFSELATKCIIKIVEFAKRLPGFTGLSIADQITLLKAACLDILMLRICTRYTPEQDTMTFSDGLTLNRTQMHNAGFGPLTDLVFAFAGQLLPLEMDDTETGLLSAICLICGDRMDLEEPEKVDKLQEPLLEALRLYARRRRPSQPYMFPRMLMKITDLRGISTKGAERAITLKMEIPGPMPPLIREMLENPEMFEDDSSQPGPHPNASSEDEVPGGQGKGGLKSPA
Sequence of Nuclear receptor subfamily 1 group I member 2 (Homo sapiens) (O75469 whole entry, looked up, the tested form may be a part): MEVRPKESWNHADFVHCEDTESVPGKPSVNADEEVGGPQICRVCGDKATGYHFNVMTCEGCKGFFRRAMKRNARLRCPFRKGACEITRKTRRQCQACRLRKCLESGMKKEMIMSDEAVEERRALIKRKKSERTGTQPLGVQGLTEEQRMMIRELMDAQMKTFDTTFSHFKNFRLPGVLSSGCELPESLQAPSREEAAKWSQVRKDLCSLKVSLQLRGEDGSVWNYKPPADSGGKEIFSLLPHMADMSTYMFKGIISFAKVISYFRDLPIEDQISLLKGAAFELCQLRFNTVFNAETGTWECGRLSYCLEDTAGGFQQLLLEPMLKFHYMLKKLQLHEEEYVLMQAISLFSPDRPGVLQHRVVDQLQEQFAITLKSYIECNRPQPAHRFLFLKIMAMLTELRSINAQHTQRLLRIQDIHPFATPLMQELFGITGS
Sequence of human RAR-related Orphan Receptor gamma (RORg), RORC (gene 6097) (P51449 whole entry, looked up, the tested form may be a part): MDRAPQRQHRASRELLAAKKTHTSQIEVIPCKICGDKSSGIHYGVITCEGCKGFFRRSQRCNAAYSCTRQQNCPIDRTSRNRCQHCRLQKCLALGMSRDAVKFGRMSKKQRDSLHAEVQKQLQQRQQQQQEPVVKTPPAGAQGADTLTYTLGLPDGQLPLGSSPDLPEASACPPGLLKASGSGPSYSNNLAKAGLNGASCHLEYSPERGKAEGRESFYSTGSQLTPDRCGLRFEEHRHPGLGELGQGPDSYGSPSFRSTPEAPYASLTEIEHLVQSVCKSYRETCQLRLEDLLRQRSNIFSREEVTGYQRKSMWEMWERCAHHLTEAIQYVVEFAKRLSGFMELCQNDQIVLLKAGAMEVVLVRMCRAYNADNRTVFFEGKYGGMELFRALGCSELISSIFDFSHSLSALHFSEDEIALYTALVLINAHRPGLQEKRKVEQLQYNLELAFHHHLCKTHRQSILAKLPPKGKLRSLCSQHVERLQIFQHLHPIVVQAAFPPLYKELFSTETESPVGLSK
Sequence of human Retinoid X Receptor beta (RXRb), RXRB (gene 6257) (P28702 whole entry, looked up, the tested form may be a part): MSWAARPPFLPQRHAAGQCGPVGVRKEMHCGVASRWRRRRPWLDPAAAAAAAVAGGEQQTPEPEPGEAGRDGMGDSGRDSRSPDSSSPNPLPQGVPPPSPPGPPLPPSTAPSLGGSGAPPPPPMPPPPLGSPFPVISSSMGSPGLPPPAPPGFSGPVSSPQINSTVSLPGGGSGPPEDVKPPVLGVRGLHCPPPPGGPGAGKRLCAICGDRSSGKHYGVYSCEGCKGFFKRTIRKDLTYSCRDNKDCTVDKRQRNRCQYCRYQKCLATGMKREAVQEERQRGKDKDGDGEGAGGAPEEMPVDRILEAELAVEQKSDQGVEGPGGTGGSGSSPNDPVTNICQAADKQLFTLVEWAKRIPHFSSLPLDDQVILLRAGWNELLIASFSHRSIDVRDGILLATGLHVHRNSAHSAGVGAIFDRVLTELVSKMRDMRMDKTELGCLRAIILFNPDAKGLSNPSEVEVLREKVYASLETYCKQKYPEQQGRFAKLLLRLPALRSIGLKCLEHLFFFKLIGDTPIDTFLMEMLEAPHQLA
Sequence of human Thyroid Receptor alpha (THRa1), THRA (gene 7067) (P10827 whole entry, looked up, the tested form may be a part): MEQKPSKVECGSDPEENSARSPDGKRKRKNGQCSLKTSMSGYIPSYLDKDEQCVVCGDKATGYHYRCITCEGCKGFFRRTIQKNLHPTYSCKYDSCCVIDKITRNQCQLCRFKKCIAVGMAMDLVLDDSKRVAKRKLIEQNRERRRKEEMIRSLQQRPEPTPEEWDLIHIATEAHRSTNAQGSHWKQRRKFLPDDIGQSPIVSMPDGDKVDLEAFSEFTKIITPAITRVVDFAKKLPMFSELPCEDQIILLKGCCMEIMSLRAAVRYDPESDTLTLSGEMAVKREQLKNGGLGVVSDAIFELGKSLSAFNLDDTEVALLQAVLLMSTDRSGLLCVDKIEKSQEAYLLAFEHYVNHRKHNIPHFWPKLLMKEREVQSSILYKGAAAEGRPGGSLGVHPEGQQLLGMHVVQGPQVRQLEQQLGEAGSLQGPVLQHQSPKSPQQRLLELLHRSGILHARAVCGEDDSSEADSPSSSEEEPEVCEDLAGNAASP

OC(CCl)CCl
inactive: [1] | [2] | [3] | [4] | [5] | [6] | [7] | [8] | [9] | [10]

CCCCCCCCCCCCCCO
active: [2] 35.5 µM | [14] 45.4 µM | [4] 36.7 µM | [7] 29.6 µM | [16] 36.7 µM | [8] 30.4 µM | [9] 30.7 µM
inactive: [1] | [11] | [12] | [13] | [15] | [5] | [10]

c1ccc2cc3ccccc3cc2c1
not listed: [8] | [11] | [14] | [19] | [20]
inactive: all other assays above

C[Si](C)(C)C(F)(F)C(F)(F)C(F)(F)F
inactive: all assays above

Cc1ncc([C@@H](CCCCCCc2ccc3c(n2)NCCC3)CC(=O)O)cn1
active: [1] 19.8 µM | [3] 2.14 µM | [11] 100 µM | [8] 1.02 µM
not listed: [6] | [17] | [18] | [19]
inactive: all other assays above

CCCCCCCCCCCCCCCCOS(=O)(=O)O
active: [1] 9.15 µM | [11] 16.9 µM | [14] 14.6 µM | [5] 14.7 µM
not listed: [6] | [16] | [17] | [18] | [19] | [20]
inactive: all other assays above

CC1(C)C(=O)N(Cl)C(=O)N1Cl
inactive: [1] | [2] | [3] | [20] | [4] | [5] | [6] | [7] | [9]

O=S(=O)(O)CCC(F)(F)C(F)(F)C(F)(F)C(F)(F)C(F)(F)C(F)(F)F
not listed: [6] | [13] | [14] | [17]
inactive: all other assays above
